Bioassay records (PubChem)
B2AR arrestin ag = agonists recruiting beta-arrestin to human beta2-adrenergic receptor. P07550. HTLA Tango cells, beta-arrestin recruitment, luciferase luminescence, 18 h. Potency, µM (doses to about 46.1 µM), most hits filed as activators. 44,000 tested, under 10 active;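 also: potency is read from the fitted curve at half-maximal effect; 0% = DMSO and full agonism = EC100 isoproterenol or metaproterenol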
Target sequence (P07550 whole entry, looked up): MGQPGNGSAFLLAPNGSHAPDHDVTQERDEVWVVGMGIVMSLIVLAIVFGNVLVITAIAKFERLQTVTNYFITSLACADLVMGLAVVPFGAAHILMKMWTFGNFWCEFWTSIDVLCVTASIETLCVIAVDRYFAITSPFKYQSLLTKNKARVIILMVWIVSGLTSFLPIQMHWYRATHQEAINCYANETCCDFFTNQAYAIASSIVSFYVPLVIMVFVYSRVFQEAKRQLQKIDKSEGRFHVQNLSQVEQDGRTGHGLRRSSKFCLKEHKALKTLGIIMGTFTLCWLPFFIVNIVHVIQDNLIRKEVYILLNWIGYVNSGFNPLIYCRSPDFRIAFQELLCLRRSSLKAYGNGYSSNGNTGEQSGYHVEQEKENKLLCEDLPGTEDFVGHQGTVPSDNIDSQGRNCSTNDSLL
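Tango cell line, 1% FBS DMEM; cpd titration up to 46 microM; 18 hr, 37 degrees C, 5% CO2. Luciferin/ATP substrate mix added, 15 min RT, luminescence. %Activity, CRC fitting, curve-class categorization.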
NTMT1 inhibitor = blocks human N-terminal methyltransferase 1 activity; NTMT1 MTase-Glo SAH luminescence, purified enzyme; Potency, µM (highest dose often 114 µM), for inactives: top-dose activity change, negative = inhibition, actives largely listed as inhibitors; hit rate 2.5% among 59,000;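 also: potency is read from the fitted curve at half-maximal effect; plate controls were DMSO vehicle for no effect and no enzyme for full effect; nearly all actives have a fitted effect of over 65% in size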
Target sequence (Q9BV86 whole entry, looked up): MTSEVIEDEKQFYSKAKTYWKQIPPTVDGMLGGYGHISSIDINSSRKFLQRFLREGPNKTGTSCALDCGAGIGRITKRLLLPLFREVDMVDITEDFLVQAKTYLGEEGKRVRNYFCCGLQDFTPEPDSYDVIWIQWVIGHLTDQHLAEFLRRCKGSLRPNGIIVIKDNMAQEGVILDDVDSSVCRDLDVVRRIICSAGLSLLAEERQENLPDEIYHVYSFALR
PTAP-TSG101 blk = inhibitors of HIV-1 PTAP binding to human TSG101, validation | Fluorescence polarization, FITC-PTAP peptide/Tsg101, 20 min | Potency, µM (series often up to 115 µM), actives largely listed as inhibitors | 44,000 tested, under 10 active; also: potency is read from the fitted curve at half-maximal effect; 0% is about no effect
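Read-out is FITC fluorescence polarization. Compounds were added to Tsg101 binding domain (10 uM final), then FITC-PTAP peptide (50 nM final), 20 min at r.t. Total S+P intensity flags fluorescent compounds.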
GALK inhibitor = inhibitors of human galactokinase (GALK) | recombinant GALK, Kinase-Glo ATP luminescence, 1 h | Potency, µM (series often up to 57.5 µM), without a hit: at the highest dose activity, negative = inhibition, hits mostly inhibitors | 44,000 tested, under 10 active | AID 1347072;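 also: plate controls were full GALK reaction for no effect and reaction lacking GALK for full effect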
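Human GALK (5 nM) was incubated with 35 uM ATP and 100 uM galactose in 20 mM HEPES pH 8.0 with MgCl2, NaCl, DTT and BSA for 1 h at room temperature. Remaining ATP was measured by Kinase-Glo Plus luminescence.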
DRV1 agonist = GPR32 (DRV1) agonism, beta-arrestin recruitment; activation, % at 76.9 µM; hit rate 2.5% among 48,000; CHO-K1 GPR32 beta-arrestin PathHunter luminescence, 90 min; zero percent set by DMSO-only wells; O75388; AID 1346428;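 active = activation of at least 60% and not above a set upper limit, about 1 call in 100 departs from these limits; inconclusive = activation of 40% to 60%, or above that upper limit; inactive = activation under 40%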; also: 0% is about no effect
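Cells are plated overnight, treated with compounds in DMSO for 90 minutes at 37 °C, and developed with PathHunter detection reagent for 1 hour before luminescence is read; signal reflects beta-arrestin binding to GPR32 in engineered CHO-K1 cells.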
GALC G270D up = enhancers of human galactocerebrosidase G270D mutant activity in cells | P54803 | 145M-Twi-hGALC-G270D cells (Twitcher mouse brain line with human GALC G270D), HMU-beta-Gal fluorescence, 48 h | Potency, µM (doses to about 57.5 µM), most hits filed as activators | hit rate 0.1% among 45,000 | AID 1159614; also: potency is read from the fitted curve at half-maximal effect; 0% is about no effect; nearly all actives have a fitted effect of over 65% in size
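Brain-derived Twitcher mouse 145M-Twi cells stably expressing human GALC-G270D or wild-type GALC, treated live, then residual GALC activity read by fluorescence of HMU-b-Gal substrate (0.1 mM final) in citrate-phosphate buffer pH 5.2 with sodium taurocholate. Signal increase indicates enhancement.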
NNMT inh = counter-screen for NTMT1 inhibitors: human NNMT inhibition. Potency, µM (highest dose often 57.1 µM), for the others: at the top dose activity, negative = inhibition, hits mostly inhibitors. NNMT MTase-Glo luminescence, SAH detection. shares compounds with NTMT1 inhibitor. hit rate 10% among 120
Numbers without * were called inactive; i = inactive; ? = inconclusive; . = no result given; ! = not confirmed by another sample; [ ] = another dose, or the depositor's remark. A selection: hits, their analogues and other compounds. The true share with any hit is near 3.6%. Unless noted, calls follow the shape of the dose curve; as a rule, active = well fitted curve in the direction sought with a large enough effect; inconclusive = small, poorly fitted or top-dose-only effect, or another doubt; inactive = no such curve, though single readings can be large; an effect the other way counts as inactive or inconclusive.

SMILES	B2AR arrestin ag	NTMT1 inhibitor	PTAP-TSG101 blk	GALK inhibitor	DRV1 agonist	GALC G270D up	others
CCOc1ccc(-n2nc3ccc(NC(=O)c4ccc(-c5cccc(Cl)c5)o4)cc3n2)cc1	i	79µM*	i	0%	-5	i
COc1ccccc1C1NC(=O)c2n[nH]c(-c3cccs3)c21 (stereo not drawn)	i	?	i	0%	104*	i
Cc1ccc(C)c(N2CCN(C(=O)CCNS(=O)(=O)c3ccc4c(c3)CCN4C(=O)C3CC3)CC2)c1	i	-1%	i	0%	49	i
Oc1c(C(c2ccccc2Cl)N2CCN(Cc3ccccc3)CC2)sc2nc(-c3ccco3)nn12 (stereo not drawn)	i	5%	i	-4%	94*	i
C=Cc1cc(O)cc2nc(-c3ccc(O)c(F)c3)oc12	.	13µM*	.	.	.	.	NNMT inh=?
CC1(C)CC(C(=O)Nc2ccc([S+](=O)([O-])Nc3nccs3)cc2)C1	.	4%[57.5 µM]	.	.	.	.
Cc1cc(C(=O)N2CCN(c3ccccc3F)CC2)c2c(C)nn(-c3ccccc3)c2n1	i	25%	i	-3%	-20	i
Cc1cc(C)c(NC(=O)CCN2CCCCC2)c(C)c1	i	-15%	i	1%	-1	i
O=C(O)c1cc(O[C@@H]2O[C@H](CO[C@@H]3OC[C@@H](O)[C@H](O)[C@H]3O)[C@@H](O)[C@H](O)[C@H]2O)c2ccccc2c1O	.	-4%[29.8 µM]	.	.	.	.
Cc1cc(CS(=O)(=O)c2ccccc2)cc(OCc2ccc(CN3CCC[C@@H]3CO)cc2)c1	.	8.9µM*!	.	.	.	.	NNMT inh=-6%
Fc1cc(-c2cccc3ncc(-c4cnn(C5CCNCC5)c4)nc23)cc(F)c1CN1CCOCC1	.	18µM*!	.	.	.	.	NNMT inh=-19%
COc1cc2c(cc1OC)CN(CCc1ccc(NC(=O)c3cccc4c(=O)c5cccc(OC)c5[nH]c34)cc1)CC2	.	28µM*!	.	.	.	.	NNMT inh=4µM*
S=C(Nc1ccccn1)c1ccccn1	.	8.9µM*	.	.	.	.
COC1CC(OC2CCC3(C)C(=CCC4C3C(OC(C)=O)C(OC(=O)/C=C/c3ccccc3)C3(C)C(C(C)O)CCC43O)C2)OC(C)C1OC1CC(OC)C(OC2OC(C)C(OC3OC(CO)C(O)C(O)C3O)C(OC)C2O)C(C)O1 (stereo not drawn)	.	10%[6.45 µM]	.	.	.	.
CCc1ccc(-c2nn(-c3ccc(OC)cc3)c3c2cnc2ccc(OC)cc23)cc1	i	-14%	i	7%	-2	i
CCn1c(=O)c(-c2ccc(Cl)cc2Cl)cc2cnc(Nc3ccc(N4CCNCC4)c(F)c3)nc21	.	50µM*!	.	.	.	.
CC(O)C/C=C/C=C/C(=O)OC1C=C2COC(=O)C2(O)C2(C)CCCC(C)(C)C12 (stereo not drawn)	.	-11%[29.8 µM]	.	.	.	.
O=[N+]([O-])c1ccc(/C=N\O)o1	.	24%[57.5 µM]	.	.	22	i
COc1ccc(/C=C/C(=O)Nc2nc(-c3cccs3)ns2)cc1	i	5%	i	7%	14	i
COc1ccc(N2CCN(CC(O)COc3ccc(C(C)C)c(C)c3)CC2)cc1 (stereo not drawn)	i	?	i	-10%	104*	i
CC(C)c1cc(CNc2nc(Nc3cc(C4CC4)[nH]n3)cc(N3CCN(C)CC3)n2)on1	.	?	.	.	.	.	NNMT inh=-16%
CN(C)c1nc(NC2CCC(NCCc3ccc(Br)cc3OC(F)(F)F)CC2)nc2ccccc12 (stereo not drawn)	.	35µM*	.	.	.	.	NNMT inh=22µM*
CCN(CC)C(=O)c1ccc2c(c1)N(Cc1ccc(C(F)(F)F)cc1)C(=O)c1ccccc1S2	i	-12%	i	6%	87*	i
CC(=O)OC/C=C(\C)C(CC1C(C)=C(OC(C)=O)C(=O)C2C(C)(C)C(O)CCC12C)OC(C)=O (stereo not drawn)	.	-7%[29.8 µM]	.	.	.	.
Cc1ccc(-c2nc(-c3cccs3)c(-c3cccs3)[nH]2)cc1	i	?	i	6%	-12	i
SMILES	B2AR arrestin ag	NTMT1 inhibitor	PTAP-TSG101 blk	GALK inhibitor	DRV1 agonist	GALC G270D up	others
Cc1cccc(N2CCN(C(=O)Nc3ccc(F)cc3)CC2C)c1 (stereo not drawn)	i	7%	i	-1%	63*	i
NCCOc1cc(C(=O)Nc2cc(OCCN)c3ccccc3n2)nc(C(=O)Nc2cc(OCCN)c3ccccc3n2)c1	.	22µM*	.	.	.	.	NNMT inh=-12%
COc1cc(O)c(C(CC(=O)N2CCCC(C)C2)c2ccc(OC)c(OC)c2)c(OC)c1 (stereo not drawn)	.	18%[228 µM]	.	.	.	.
COc1cc(OC)cc(-c2nc3nc(C)c(CCC(=O)Nc4ccc(F)cc4F)c(C)n3n2)c1	i	89µM*	i	0%	0	?
COc1cc2ncnc(Nc3ccc(F)c(Cl)c3)c2cc1NC(=O)/C=C/CN1CCCCC1	.	8.9µM*	.	.	.	.	NNMT inh=?
COc1ccc(-c2nc3ccccc3o2)cc1NC(=O)c1cccnc1	i	-6%	i	3%	86*	i
CCN(CCCNC(=O)CSc1cc(=O)n(CC)c2ccccc12)c1cccc(C)c1	i	?	i	-3%	75*	i
